In the supplement of paper PMC11732987, “Enantioselective OTUD7B fragment discovery through chemoproteomics screening and high-throughput optimisation” (Communications Chemistry, 2025):

How the values were obtained:
Assay in all cases: log2 ratio of Biotin-Ahx-Ub-VS probe labelling (fragment/DMSO); higher = less target engagement (more negative = stronger competition), active = hit call of the paper (q ≤ 0.05, log2 ratio ≤ -1)
Conditions in all cases: compound concentration: 200 uM; treatment time: 3 h
USP19 = biological target: T1, USP19 (UniProt O94966)
T1 sequence (whole entry): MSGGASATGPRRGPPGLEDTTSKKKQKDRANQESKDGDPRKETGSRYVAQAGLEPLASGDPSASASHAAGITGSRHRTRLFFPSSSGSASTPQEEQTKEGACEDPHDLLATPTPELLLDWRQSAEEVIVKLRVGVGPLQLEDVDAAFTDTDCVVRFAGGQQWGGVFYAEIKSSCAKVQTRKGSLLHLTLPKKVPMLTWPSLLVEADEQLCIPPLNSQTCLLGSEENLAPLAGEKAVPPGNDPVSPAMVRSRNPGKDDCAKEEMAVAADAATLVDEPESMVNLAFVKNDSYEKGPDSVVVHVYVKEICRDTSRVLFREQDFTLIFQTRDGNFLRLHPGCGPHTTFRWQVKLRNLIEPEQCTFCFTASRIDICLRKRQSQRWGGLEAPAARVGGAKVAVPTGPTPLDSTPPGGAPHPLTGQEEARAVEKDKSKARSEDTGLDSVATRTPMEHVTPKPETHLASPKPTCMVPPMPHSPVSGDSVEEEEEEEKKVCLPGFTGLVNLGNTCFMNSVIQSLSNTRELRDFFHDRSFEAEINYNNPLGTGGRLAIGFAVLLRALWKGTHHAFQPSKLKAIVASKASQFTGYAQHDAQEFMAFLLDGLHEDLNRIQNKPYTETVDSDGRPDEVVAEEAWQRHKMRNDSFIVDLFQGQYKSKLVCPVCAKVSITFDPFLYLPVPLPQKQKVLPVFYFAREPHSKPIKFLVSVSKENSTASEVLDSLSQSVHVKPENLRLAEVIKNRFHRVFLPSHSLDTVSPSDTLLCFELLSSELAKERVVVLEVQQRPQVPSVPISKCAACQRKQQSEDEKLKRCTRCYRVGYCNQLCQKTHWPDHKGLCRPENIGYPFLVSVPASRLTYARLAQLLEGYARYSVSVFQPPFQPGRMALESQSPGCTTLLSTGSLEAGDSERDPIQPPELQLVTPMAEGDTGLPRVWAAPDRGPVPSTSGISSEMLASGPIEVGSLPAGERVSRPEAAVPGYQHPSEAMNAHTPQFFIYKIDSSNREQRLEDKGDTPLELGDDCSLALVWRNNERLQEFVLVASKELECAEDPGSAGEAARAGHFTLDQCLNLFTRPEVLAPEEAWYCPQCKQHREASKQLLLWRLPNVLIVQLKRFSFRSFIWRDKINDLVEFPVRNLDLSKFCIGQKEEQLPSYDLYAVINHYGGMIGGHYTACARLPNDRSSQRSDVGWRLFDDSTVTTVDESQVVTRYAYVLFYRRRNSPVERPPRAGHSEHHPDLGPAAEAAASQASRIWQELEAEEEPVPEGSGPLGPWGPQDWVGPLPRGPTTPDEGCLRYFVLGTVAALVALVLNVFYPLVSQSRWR
In short: (§1)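 Labelled DUBs were enriched with NeutrAvidin, digested with LysC and trypsin, and run by diaPASEF LC-MS/MS. The labelling used Biotin-Ahx-Ub-VS at 0.5 µM final for 1 h on HEK293T lysate (495 µg per sample) previously treated in triplicate with fragment at 200 µM or vehicle for 3 h. Values are average log2 fragment/vehicle ratios by unpaired t-test on global-median-normalised Spectronaut quantities of proteins with ≥2 unique peptides.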

USP22 = biological target: T2, USP22 (UniProt Q9UPT9)
T2 sequence (whole entry): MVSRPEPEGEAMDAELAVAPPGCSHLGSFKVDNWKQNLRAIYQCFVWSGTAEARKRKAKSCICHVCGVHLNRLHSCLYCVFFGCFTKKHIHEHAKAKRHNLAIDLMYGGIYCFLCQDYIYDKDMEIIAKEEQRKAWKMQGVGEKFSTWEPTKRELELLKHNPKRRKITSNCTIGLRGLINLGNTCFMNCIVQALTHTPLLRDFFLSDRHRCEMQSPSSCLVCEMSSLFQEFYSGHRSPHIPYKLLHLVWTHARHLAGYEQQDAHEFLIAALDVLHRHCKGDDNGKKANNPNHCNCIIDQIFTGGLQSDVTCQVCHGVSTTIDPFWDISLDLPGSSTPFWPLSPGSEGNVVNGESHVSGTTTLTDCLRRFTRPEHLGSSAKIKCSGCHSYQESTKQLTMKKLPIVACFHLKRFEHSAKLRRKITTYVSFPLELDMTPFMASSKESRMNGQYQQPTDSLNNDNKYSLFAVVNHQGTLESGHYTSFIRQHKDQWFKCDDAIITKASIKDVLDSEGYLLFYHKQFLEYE
In short: as §1

USP24 = USP24 (UniProt Q9UPU5)
Sequence of USP24 (Q9UPU5 whole entry): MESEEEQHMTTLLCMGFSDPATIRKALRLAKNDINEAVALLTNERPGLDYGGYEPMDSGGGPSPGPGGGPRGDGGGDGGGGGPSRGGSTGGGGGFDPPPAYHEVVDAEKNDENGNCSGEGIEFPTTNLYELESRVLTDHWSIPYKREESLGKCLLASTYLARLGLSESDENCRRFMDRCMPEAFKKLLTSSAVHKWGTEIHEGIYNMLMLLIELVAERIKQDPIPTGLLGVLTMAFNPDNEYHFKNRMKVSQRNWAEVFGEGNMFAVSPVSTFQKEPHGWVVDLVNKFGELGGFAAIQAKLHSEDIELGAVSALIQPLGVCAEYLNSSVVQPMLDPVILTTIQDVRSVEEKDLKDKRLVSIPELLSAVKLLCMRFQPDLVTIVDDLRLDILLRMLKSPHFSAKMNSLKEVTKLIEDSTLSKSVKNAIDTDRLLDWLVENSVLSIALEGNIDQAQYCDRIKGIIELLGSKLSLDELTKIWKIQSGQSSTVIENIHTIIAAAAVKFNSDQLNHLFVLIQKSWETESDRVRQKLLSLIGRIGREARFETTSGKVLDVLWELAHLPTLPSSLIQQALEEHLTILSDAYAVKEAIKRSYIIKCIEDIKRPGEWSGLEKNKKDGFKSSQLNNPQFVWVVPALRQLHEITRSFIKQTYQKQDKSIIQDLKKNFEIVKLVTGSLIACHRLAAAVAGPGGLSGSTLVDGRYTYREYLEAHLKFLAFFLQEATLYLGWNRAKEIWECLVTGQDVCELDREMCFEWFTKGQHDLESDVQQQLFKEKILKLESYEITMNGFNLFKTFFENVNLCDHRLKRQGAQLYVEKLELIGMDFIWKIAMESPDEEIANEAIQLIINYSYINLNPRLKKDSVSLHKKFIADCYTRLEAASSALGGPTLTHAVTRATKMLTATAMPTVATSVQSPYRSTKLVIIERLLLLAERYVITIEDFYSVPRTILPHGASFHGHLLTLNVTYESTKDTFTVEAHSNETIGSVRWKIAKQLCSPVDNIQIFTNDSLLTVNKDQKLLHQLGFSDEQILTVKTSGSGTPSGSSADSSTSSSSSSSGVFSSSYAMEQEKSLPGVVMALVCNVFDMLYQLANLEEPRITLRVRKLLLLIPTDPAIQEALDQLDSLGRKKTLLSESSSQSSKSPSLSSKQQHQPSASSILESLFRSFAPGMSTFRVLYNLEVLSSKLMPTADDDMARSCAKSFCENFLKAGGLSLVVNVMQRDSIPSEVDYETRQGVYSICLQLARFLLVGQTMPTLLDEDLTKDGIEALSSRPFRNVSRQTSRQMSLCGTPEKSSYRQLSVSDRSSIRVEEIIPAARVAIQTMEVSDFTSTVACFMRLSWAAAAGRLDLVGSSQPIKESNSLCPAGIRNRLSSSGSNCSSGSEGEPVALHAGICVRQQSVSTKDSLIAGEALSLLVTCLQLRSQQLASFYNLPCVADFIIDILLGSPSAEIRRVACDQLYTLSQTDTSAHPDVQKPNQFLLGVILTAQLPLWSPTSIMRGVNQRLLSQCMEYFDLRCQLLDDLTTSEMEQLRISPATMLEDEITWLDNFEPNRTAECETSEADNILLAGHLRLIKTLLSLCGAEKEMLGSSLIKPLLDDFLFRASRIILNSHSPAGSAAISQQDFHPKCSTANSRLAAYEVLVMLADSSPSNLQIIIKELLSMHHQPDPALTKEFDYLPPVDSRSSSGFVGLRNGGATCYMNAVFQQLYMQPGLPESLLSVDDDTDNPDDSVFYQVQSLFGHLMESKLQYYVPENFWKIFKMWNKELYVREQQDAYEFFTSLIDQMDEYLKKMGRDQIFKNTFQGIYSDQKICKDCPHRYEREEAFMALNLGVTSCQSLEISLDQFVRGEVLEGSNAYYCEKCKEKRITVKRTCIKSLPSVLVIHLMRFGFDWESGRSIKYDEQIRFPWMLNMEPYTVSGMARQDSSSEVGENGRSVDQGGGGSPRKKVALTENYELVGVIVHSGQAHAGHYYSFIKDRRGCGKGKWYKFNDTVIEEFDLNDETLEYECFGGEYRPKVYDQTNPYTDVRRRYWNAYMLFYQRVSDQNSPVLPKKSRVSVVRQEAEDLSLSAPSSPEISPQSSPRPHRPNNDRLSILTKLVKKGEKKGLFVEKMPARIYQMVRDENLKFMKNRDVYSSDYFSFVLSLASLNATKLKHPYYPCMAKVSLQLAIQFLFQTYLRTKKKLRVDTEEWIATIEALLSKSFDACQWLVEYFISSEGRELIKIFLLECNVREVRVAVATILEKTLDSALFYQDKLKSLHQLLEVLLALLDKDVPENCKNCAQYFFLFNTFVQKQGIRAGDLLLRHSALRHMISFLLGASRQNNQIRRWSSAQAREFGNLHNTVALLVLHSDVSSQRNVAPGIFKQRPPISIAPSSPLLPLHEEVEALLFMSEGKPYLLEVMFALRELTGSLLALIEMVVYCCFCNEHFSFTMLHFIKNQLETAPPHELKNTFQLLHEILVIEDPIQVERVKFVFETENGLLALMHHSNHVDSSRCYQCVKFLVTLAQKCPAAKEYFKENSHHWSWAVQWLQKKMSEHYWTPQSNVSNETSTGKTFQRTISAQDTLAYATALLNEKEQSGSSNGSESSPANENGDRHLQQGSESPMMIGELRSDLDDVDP
In short: as §1

USP25 = biological target: T3, USP25 (UniProt Q9UHP3)
T3 sequence (whole entry): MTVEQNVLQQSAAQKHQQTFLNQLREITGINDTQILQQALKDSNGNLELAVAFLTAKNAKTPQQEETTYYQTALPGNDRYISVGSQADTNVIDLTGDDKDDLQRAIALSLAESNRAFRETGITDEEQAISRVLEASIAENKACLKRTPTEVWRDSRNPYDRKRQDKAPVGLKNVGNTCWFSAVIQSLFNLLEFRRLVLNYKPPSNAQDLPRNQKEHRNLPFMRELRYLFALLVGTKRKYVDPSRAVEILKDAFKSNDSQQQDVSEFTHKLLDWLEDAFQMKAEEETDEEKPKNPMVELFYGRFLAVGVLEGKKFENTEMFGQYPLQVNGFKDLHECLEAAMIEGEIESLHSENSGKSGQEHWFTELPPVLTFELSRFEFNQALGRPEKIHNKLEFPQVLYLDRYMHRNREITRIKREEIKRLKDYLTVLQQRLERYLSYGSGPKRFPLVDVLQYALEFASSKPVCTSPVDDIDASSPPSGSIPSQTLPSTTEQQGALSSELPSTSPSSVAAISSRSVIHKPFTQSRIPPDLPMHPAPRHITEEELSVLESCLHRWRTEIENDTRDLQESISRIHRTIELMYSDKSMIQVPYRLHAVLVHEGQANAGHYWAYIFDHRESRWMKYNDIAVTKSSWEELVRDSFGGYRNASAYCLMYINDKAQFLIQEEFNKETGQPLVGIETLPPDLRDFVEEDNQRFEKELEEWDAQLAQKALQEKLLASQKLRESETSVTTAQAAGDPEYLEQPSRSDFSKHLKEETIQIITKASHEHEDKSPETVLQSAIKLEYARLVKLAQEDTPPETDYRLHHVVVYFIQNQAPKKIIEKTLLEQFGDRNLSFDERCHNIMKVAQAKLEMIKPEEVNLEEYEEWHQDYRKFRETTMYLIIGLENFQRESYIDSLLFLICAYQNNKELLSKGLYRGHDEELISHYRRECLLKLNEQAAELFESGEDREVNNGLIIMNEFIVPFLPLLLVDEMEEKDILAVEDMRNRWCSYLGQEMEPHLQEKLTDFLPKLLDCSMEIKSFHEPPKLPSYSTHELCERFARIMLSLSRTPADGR
In short: as §1

USP28 = biological target: T4, USP28 (UniProt Q96RU2)
T4 sequence (whole entry): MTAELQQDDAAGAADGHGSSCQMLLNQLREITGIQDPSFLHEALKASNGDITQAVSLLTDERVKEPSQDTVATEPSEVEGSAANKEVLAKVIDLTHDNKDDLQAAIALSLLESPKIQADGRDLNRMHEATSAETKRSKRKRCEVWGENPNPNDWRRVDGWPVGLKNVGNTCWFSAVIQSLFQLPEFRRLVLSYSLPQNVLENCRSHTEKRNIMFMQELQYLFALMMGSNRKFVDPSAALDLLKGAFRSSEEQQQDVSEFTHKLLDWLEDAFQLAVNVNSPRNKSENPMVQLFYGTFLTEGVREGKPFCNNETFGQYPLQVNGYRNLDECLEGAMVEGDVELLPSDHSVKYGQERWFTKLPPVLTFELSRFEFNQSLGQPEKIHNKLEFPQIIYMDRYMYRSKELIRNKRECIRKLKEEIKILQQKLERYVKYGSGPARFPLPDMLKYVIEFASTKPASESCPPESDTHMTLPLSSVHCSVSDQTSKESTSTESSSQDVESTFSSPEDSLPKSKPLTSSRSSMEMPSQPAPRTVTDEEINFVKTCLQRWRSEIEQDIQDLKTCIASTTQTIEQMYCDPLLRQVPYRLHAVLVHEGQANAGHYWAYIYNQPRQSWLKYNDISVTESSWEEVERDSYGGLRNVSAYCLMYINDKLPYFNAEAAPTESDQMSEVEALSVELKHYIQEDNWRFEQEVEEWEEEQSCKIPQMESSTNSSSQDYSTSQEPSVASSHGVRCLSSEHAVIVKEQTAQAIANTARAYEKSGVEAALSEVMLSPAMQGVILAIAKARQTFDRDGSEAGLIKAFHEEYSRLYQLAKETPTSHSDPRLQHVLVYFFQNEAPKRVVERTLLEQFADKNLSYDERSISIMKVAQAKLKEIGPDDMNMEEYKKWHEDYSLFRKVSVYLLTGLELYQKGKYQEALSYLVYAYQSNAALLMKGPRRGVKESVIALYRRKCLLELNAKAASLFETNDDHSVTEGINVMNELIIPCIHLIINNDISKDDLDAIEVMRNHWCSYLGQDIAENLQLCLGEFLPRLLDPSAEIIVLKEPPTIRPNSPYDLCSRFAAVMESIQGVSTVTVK
In short: as §1

Measured: log2 ratio of Biotin-Ahx-Ub-VS probe labelling

O=C(CCl)Nc1nnc(CC(F)(F)F)o1
inactive: USP19 -0.39 | USP22 -0.0202 | USP24 -0.372 | USP25 -0.777 | USP28 -0.479
